Data reported in PubChem BioAssay.
Active and inactive are the calls of the source.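 How the source made its calls, unless noted: active means inhibition of the reporter signal at or above 50%; inactive means inhibition below 50%.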

What was measured:
[1] = inhibitors of TNFa-induced NFkB p65 translocation, primary screen, imaging, HUVEC, MLSMR starter and 10KST1 sets (AID 438;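 active means inhibition above 20% together with a positive visual image hit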;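 further: compound added about 3h40 before a 20 min TNFalpha stimulation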;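 on inhibition: signal is the nuclear over cytoplasmic p65 intensity ratio per well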); settings: HUVEC TNFa-induced p65 nuclear translocation; cell count: measured here: nuclei count (cytotoxicity indicator), at 2.08 µM; inhibition: at 2 µM, stronger effect = higher value, 0% TNFa-plus-vehicle, 100% no-TNFa wells
[2] = inhibitors of mutant huntingtin aggregation, primary screen, imaging, exon1htt(103Q)mCFP cells, high-content imaging (AID 483;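 active means visual image review flags a hit and inhibition of aggregation exceeds 20%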;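 further: compound exposure lasted 3 days before fixation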;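 on nuclei count: percent of the per-plate median nuclei count of sample wells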); settings: exon1htt(103Q)mCFP cell line, aggregate imaging, at 2 µM; inhibition of aggregation: stronger effect = higher value; nuclei count: measured here: cell count, toxicity
[3] = inhibitors of E-selectin induction by TNFa, primary screen, imaging, HUVEC, immunofluorescence, MLSMR starter and 10KST1 sets (AID 487;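 active means visually confirmed hit in the image check and inhibition above 20%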;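 on inhibition: signal is fraction of cell area covered by stained E-selectin grains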;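 on nuclei count: 100% = median nuclei count of all wells on the same plate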); settings: HUVEC TNFalpha-induced E-selectin immunofluorescence imaging, at 2 µM; inhibition: stronger effect = higher value; nuclei count: measured here: cell number, toxicity
[4] = molecular target: Voltage-gated potassium channel subunit beta-2 (Rattus norvegicus) (UniProt P62483); assay: KvBeta enzyme negative modulators, primary screen, biochemical, NADPH fluorescence (AID 622;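 active means fluorescence slope higher than the sample average by over 3 SD, cut at about -0.22 in these data, passing the limit was not always enough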;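 further: slope of raw intensity against log time taken from 70 to 1610 s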); settings: recombinant KvBeta, 4-cyanobenzaldehyde reduction, at 10 µM, stronger effect = higher value
[5] = molecular target: Voltage-gated potassium channel subunit beta-2 (Rattus norvegicus) (UniProt P62483); assay: KvBeta positive modulators, primary screen, biochemical, NADPH fluorescence (AID 623;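 active means NADPH fluorescence slope more negative than the mean of all samples by about 3 SD, 99.7% confidence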;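 further: fluorescence intensity change per second fitted from 20 to 320 s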); settings: Recombinant KvBeta, NADPH fluorescence decrease slope, 10 min; at 10 µM; stronger effect = lower value
[6] = molecular target: Alpha-2C adrenergic receptor (Homo sapiens) (UniProt P18825); assay: modulators of alpha2C/GIRK thallium flux, primary screen, cell-based, HEK293 alpha2C/GIRK1/2 (AID 624;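 active means fluorescence slope after compound addition differing from the mean of all screened samples at 99.7% confidence, in either direction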;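 further: slope of fluorescence ratio to pre-addition baseline per second over 15 to 24 s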); settings: thallium flux BTC fluorescence, at 10 µM, actives lie on both sides
[7] = inhibitors of Sendai virus-induced IRF3 signaling, primary screen, TLR/RLR signaling modifier project, cell-based, Sendai virus stimulus, luciferase, 10K MLSCN set (AID 602276;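 active means inhibition at or above 50% at 10 µM; inactive means inhibition below 50%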;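 further: firefly luciferase from ISG56 promoter only with Renilla not read in this screen; 0% = Sendai virus plus DMSO and 100% = medium plus DMSO without virus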); settings: HEK293 RL24 IRF3 luciferase reporter, at 10 µM, stronger effect = higher value
[8] = inhibitors of poly I:C-induced TLR3 signaling, primary screen, cell-based, poly I:C stimulus, luciferase, 10K MLSCN set (AID 602277); settings: HEK293-TLR3 RL24 IRF3 luciferase reporter, at 10 µM, stronger effect = higher value

Sequence of Alpha-2C adrenergic receptor (Homo sapiens) (P18825 whole entry, looked up): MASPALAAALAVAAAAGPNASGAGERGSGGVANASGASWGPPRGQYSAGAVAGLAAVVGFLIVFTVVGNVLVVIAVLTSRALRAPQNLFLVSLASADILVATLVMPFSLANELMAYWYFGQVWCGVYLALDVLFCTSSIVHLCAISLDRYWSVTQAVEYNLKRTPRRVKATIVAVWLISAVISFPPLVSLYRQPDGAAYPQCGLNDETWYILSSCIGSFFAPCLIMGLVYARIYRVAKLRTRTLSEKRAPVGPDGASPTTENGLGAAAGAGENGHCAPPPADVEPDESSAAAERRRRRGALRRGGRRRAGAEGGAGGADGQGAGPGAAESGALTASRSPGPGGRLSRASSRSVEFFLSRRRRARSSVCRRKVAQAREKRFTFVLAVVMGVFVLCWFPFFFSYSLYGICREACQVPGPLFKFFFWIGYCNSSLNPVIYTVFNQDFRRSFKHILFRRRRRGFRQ
Sequence of Voltage-gated potassium channel subunit beta-2 (Rattus norvegicus) (P62483 whole entry, looked up): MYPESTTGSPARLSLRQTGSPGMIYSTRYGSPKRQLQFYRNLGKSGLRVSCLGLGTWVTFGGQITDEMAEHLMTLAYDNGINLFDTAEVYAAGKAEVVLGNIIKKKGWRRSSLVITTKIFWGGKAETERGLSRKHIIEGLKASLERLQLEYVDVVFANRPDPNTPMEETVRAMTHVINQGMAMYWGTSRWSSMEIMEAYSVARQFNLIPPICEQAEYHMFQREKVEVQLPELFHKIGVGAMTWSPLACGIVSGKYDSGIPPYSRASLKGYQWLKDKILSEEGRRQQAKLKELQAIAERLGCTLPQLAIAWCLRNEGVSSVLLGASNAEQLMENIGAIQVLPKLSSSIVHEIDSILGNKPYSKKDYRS

| Compound | cell count [1] | inhibition [1] | inhibition of aggregation [2] | nuclei count [2] [%] | inhibition [3] | nuclei count [3] [%] | fluorescence slope [4] | NADPH fluorescence slope [5] | slope [6] | inhibition [7] | inhibition [8] |
| --- | --- | --- | --- | --- | --- | --- | --- | --- | --- | --- | --- |
| CC1CC(C)CN(CCCNC(=O)c2ccc3c(c2)NC(=O)C(N2CCCCC2)S3)C1 (stereo not drawn) | 395 | -7.7% (inactive) | -6.5% (inactive) | 101 | -14.9% (inactive) | 113 | -0.317 (inactive) | 6.4e-06 (inactive) | 0.00531 (inactive) | -18.6% (inactive) | -14.5% (inactive) |
| O=C1CC(C(=O)Nc2ccc(Br)cc2)C2(CCCC2)O1 (stereo not drawn) | 630 | -4.1% (inactive) | -3.7% (inactive) | 102 | -70% (inactive) | 98.1 | -0.406 (inactive) | -3e-05 (inactive) | 0.00668 (inactive) | 16.6% (inactive) | 11.8% (inactive) |
| COC(=O)CN1C(=O)C(O)(CC(=O)c2ccc(Cl)cc2)c2ccccc21 (stereo not drawn) | 605 | -0.8% (inactive) | -5.5% (inactive) | 110 | -40.7% (inactive) | 102 | -0.372 (inactive) | 2.5e-05 (inactive) | 0.00594 (inactive) | 17.2% (inactive) | 36% (inactive) |
| O=C(NCc1nnc(SCC(=O)N2CCC(Cc3ccccc3)CC2)o1)c1ccccc1F | 574 | -0.4% (inactive) | 4.4% (inactive) | 112 | 5.1% (inactive) | 110 | -0.549 (inactive) | -5.6e-05 (inactive) | 0.00657 (inactive) | -4.5% (inactive) | 8.45% (inactive) |
| CCN(CC)S(=O)(=O)c1ccc(S(=O)(=O)N(Cc2ccccn2)Cc2ccco2)cc1 | 322 | -0.8% (inactive) | -9.2% (inactive) | 112 | -68.2% (inactive) | 123 | -0.608 (inactive) | 6.2e-06 (inactive) | 0.00512 (inactive) | 6.58% (inactive) | 18.5% (inactive) |
| O=C(CCn1c(=S)[nH]c2ccccc2c1=O)NCC1CCCO1 (stereo not drawn) | 491 | 9.4% (inactive) | 6% (inactive) | 99.2 | 8% (inactive) | 109 | -0.622 (inactive) | -8.8e-06 (inactive) | 0.0038 (inactive) | 8.18% (inactive) | 2.45% (inactive) |
| COC(=O)c1cccc(Oc2nc3c(c(=O)n(C)c(=O)n3C)n2C(C)C)c1 | 668 | -5.8% (inactive) | 3.9% (inactive) | 102 | -55.6% (inactive) | 106 | -0.436 (inactive) | -3.6e-05 (inactive) | 0.00584 (inactive) | 15% (inactive) | 28.3% (inactive) |
| Cc1cc(C(=O)Nc2ccccc2C#N)n(-c2ccccc2)n1 | 763 | 7.7% (inactive) | 19.6% (inactive) | 88.3 | 27.3% (inactive) | 108 | -0.556 (inactive) | 2.9e-05 (inactive) | 0.00747 (inactive) | -2.18% (inactive) | 20.7% (inactive) |
| COc1cc2c(cc1NC(=O)CN1CCN(S(=O)(=O)c3ccc(F)cc3)CC1)oc1ccccc12 | 583 | -2.4% (inactive) | -2.8% (inactive) | 95.8 | -33.6% (inactive) | 88.8 | -0.364 (inactive) | 1.3e-05 (inactive) | 0.0037 (inactive) | 2.2% (inactive) | 30.3% (inactive) |
| CCn1cc(SCC(=O)Nc2cc(C)on2)c2ccccc21 | 760 | -15.1% (inactive) | -0.1% (inactive) | 60.4 | 29.9% (inactive) | 86.4 | -0.494 (inactive) | -2.7e-05 (inactive) | 0.00702 (inactive) | 26.7% (inactive) | 25.1% (inactive) |
| Cc1occc1C(=O)N1CCN(Cc2ccccc2)CC1 | 661 | -9% (inactive) | 8.8% (inactive) | 75.8 | -40.1% (inactive) | 104 | -0.483 (inactive) | -3.8e-05 (inactive) | 0.00745 (inactive) | 7.4% (inactive) | 34.1% (inactive) |
| Cc1cc(Oc2ccccc2)nc(-c2ccccc2)n1 | 763 | 4.4% (inactive) | -2.1% (inactive) | 99.1 | 62.8% (active) | 70.6 | -0.484 (inactive) | -8.7e-05 (inactive) | 0.00573 (inactive) | -19.4% (inactive) | -47.5% (inactive) |
| Nc1nc(NCc2ccco2)nn1-c1ccccc1 | 335 | -14.2% (inactive) | -22.2% (inactive) | 112 | 5.3% (inactive) | 93.7 | -0.402 (inactive) | -8.1e-05 (inactive) | 0.00567 (inactive) | 7.08% (inactive) | -10.7% (inactive) |
| Cc1ccccc1NC(=O)CSc1nc(N)c(C#N)c(-c2cccs2)c1C#N | 440 | -0.3% (inactive) | -16.8% (inactive) | 110 | -12.2% (inactive) | 98.8 | -0.475 (inactive) | -4.8e-05 (inactive) | 0.00696 (inactive) | 11.6% (inactive) | 14.3% (inactive) |
| Cc1cccc2c1nc(-c1ccccc1)n1cnnc21 | 345 | -10.7% (inactive) | -2.7% (inactive) | 73 | -58% (inactive) | 114 | -0.452 (inactive) | -2.6e-08 (inactive) | 0.00423 (inactive) | -15.9% (inactive) | -12.4% (inactive) |
| O=C1c2ccccc2NC2CCCCCN12 (stereo not drawn) | 445 | -2.1% (inactive) | -11% (inactive) | 108 | 13.9% (inactive) | 110 | -0.417 (inactive) | 2.2e-05 (inactive) | 0.0068 (inactive) | -2.99% (inactive) | 4.91% (inactive) |
| Cc1nc(N)[nH]c(=O)c1CCC(=O)OCC(C)C | 587 | -22.7% (inactive) | 5.9% (inactive) | 80 | -61.2% (inactive) | 97 | -0.507 (inactive) | -4.8e-06 (inactive) | 0.00627 (inactive) | 6.72% (inactive) | 32.1% (inactive) |
| CCCCN(CCCC)CCn1cnc2c([nH]c3ccc(OC)cc32)c1=O | 569 | -7.1% (inactive) | 0.2% (inactive) | 85.8 | -65.8% (inactive) | 105 | -0.536 (inactive) | -1.1e-05 (inactive) | 0.00685 (inactive) | 4.54% (inactive) | 30.7% (inactive) |
| CSCCC(C(=O)Nc1ccc2c(c1)OCO2)N1C(=O)c2ccccc2C1=O (stereo not drawn) | 632 | 3.8% (inactive) | -16.3% (inactive) | 96.3 | -138% (inactive) | 107 | -0.61 (inactive) | -7.2e-06 (inactive) | 0.006 (inactive) | 9.29% (inactive) | 22% (inactive) |
| CCC1CCCCN1C(=O)C1CC(c2cc(Cl)c(OC)cc2OC)=NO1 (stereo not drawn) | 411 | 6.8% (inactive) | 1.6% (inactive) | 108 | -8.7% (inactive) | 168 | -0.504 (inactive) | 2e-05 (inactive) | 0.00725 (inactive) | -1.49% (inactive) | -30.3% (inactive) |
| c1ccn2c(SCc3ccc4c(c3)OCCO4)nnc2c1 | 793 | -10.5% (inactive) | 11.4% (inactive) | 88.9 | -56.4% (inactive) | 117 | -0.583 (inactive) | 5.1e-06 (inactive) | 0.00773 (inactive) | -29.2% (inactive) | -95% (inactive) |
| CSc1nc(=NC(C)=O)ss1 | 723 | -18.1% (inactive) | -0.1% (inactive) | 106 | 22.2% (inactive) | 110 | -0.528 (inactive) | -5.6e-05 (inactive) | 0.00608 (inactive) | 4% (inactive) | 8.14% (inactive) |
| O=C(Nc1ccccc1N1CCCCC1)c1ncoc1-c1ccc(F)cc1 | 426 | -1.8% (inactive) | -0.9% (inactive) | 87.1 | -180% (inactive) | 122 | -0.424 (inactive) | 4.4e-06 (inactive) | 0.00948 (inactive) | -3.24% (inactive) | -51.9% (inactive) |
| CCN(CCCNC(=O)CCNC(=O)Cn1ccc2ccccc2c1=O)c1ccccc1 | 393 | 4.5% (inactive) | -6.3% (inactive) | 103 | -106% (inactive) | 118 | -0.441 (inactive) | -8.2e-06 (inactive) | 0.00588 (inactive) | -0.268% (inactive) | -15.2% (inactive) |
| Cc1cccc(NC(=O)C2CCCN(C(=O)Nc3ccccc3)C2)c1C (stereo not drawn) | 599 | -28.6% (inactive) | -9.1% (inactive) | 87.8 | -9.2% (inactive) | 85.7 | -0.573 (inactive) | 4.6e-05 (inactive) | 0.00746 (inactive) | 4% (inactive) | -12% (inactive) |
| CS(=O)(=O)c1ccc2nc(NC(=O)c3cccs3)sc2c1 | 351 | -2.9% (inactive) | 4.4% (inactive) | 105 | 3.9% (inactive) | 104 | -0.487 (inactive) | -5.8e-05 (inactive) | 0.00673 (inactive) | -10.7% (inactive) | -21.1% (inactive) |
| CCCCOc1ccc(S(=O)(=O)n2c(C)nc3ccccc32)cc1 | 445 | -1.5% (inactive) | -1.2% (inactive) | 102 | -286% (inactive) | 113 | -0.387 (inactive) | 1.3e-05 (inactive) | 0.00302 (inactive) | 9.07% (inactive) | 16.6% (inactive) |
| CC1=C(C(N)=O)C(c2cccnc2)n2nc(SCc3ccccc3Cl)nc2N1 (stereo not drawn) | 533 | -21.6% (inactive) | -13.4% (inactive) | 104 | -130% (inactive) | 107 | -0.463 (inactive) | -5.4e-05 (inactive) | 0.00786 (inactive) | -20.3% (inactive) | 19.5% (inactive) |
